Assay in all cases: MAPPIT interaction score (arbitrary units); higher = stronger binary interaction signal, active = hit call of the paper;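 active = MAPPIT score above the 99th percentile of random reference set scores in the same batch; inactive = at or below it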
One test concerns the target Sod3.
The next test deals with Ssrp. The conditions noted are these: MAPPIT configuration: N-C; pair source set: Lit-BM-16.
The target of the next test is Sxl. The conditions noted are these: MAPPIT configuration: N-N; pair source set: Lit-BM-16.
Another test addresses Syp. The conditions noted are these: MAPPIT configuration: N-N; pair source set: DPIM.
In another test the target is Swt1. The conditions noted are these: MAPPIT configuration: N-N; pair source set: Finley_Y2H.
The next test concerns the target Su(var)2-10. The conditions noted are these: MAPPIT configuration: N-N; pair source set: DPIM.
In a further test the target is Taf12. The conditions noted are these: MAPPIT configuration: N-N; pair source set: Curagen_low_conf.
The target in the next test is THG. The conditions noted are these: MAPPIT configuration: N-N; pair source set: screen_2.
The target of a further test is Snapin. The conditions noted are these: MAPPIT configuration: N-N; pair source set: Lit-BM-16.
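Note: HEK293T cells with Epo stimulation, STAT-responsive firefly luciferase reporter, fold induction versus unstimulated cells divided by the larger fold induction of two negative controls lacking either bait or prey.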

B1: noc (protein)
chain: MVVLEGGGGVVTIGNNQYLQPDYLAPLPTTMDAKKSPLALLAQTCSQIGADSSAVKPLLAMDKNKTKPGACSSSSNSSSSSGSAEISAAKSPSGQAKSPKSSTPISSTATSASLSNTSTGEIKLAFKPYETNVLSHQNQNSFKSSSSLDAEPTRPSSKNSSSAQERVPSRSKSNATPTDGGKAEISAHDSSSSRKTVSPSGSSQRGASPIVRSGMEVLNNANGTAQHPKEMSSMAAAAAAAAAAYKAAGPYGLNPLSALCCPPGMEQHANPAFRPPFAGGFSHHHAAMLAVAANGGYPGGAPGGGPAGQPNPYISYQRIKTPAGGEAIVPVCKDPYCQGCPYSAHTQQMLMGAPCPAGCTQCEHQKYGLAMASAAGLPPAHPYSQAAAAAAANAAAARSAPYVCSWVVGDAYCGKRFQTSDELFSHLRTHTGNLSDPAAAAAALAQSQAQSLLGTLFPPSALRAGYPTPPLSPMSAAAAAARYHPYAKPPPGALAGGPSPFGAAGAFNPAAAAAAAALGPYYSPYAMYGQRMGAAHQ
B1: the MAPPIT interaction score in the test with Sod3 (MAPPIT configuration: N-N, pair source set: Lit-BS-16) was 0.758 (inactive).

B2: dre4 (protein)
chain: MSSFVLDKEAFVRRVKRLYTEWRAPSIGHDDALRNLDCIMSIVGVEEDVMYSKSMALQLWLLGYELTDTISVFCSDAVYFLTSKKKIEFLKQTQNITEEGFPEINLLVRDRTDKDQGNFEKLIKALQNSKKGKRLGVFAKDAYPGEFSEAWKKSLTASKFEHVDISTIIAYLMCPKDESEINNIRKASLVSMDIFNKYLKDEIMDIIDSDRKVKHNKLSDGCEAAIGEKKYTSGLDPRLLDMAYPPIIQSGGAYSLKFSAVADKNPLHFGVIVCSLGARYKSYCSNISRTFLVNPTEAMQENYTFLVSVQEEILKLLVPGTKLCDVYEKTLDFVKKEKPSMVDNLPKSFGFAMGLEFRENSIVIGPKCQALLKKNMVFNLHVGISNLTNPEATDKEGKNYALFIGDTVLVGEQSPASVMTPSKKKIKNVGIFIKDDSDEEDVDDKKTAKEDQGTEILGRSKRNAVLESKLRNEINTEEKRKEHQRELAQQLNERAKDRLARQGNSKEVEKVRKNTVSYKSISQMPREPEVKELKLYVDKKYETVIMPVFGIQVPFHISTIKNISQSVEGEYTYLRINFFHPGATMGRNEGGLYPQPEATFVKEVTYRSSNVKEHGEVGAPSANLNNAFRLIKEVQKRFKTREAEEREKEDLVKQDTLILSQNKGNPKLKDLYIRPNIVTKRMTGSLEAHSNGFRYISVRGDKVDILYNNIKSAFFQPCDGEMIILLHFHLKYAIMFGKKKHVDVQFYTEVGEITTDLGKHQHMHDRDDLAAEQAERELRHKLKTAFKSFCEKVETMTKSVVEFDTPFRELGFPGAPFRSTVTLQPTSGSLVNLTEWPPFVITLDDVELVHFERVQFHLRNFDMIFVFKEYNKKVAMVNAIPMNMLDHVKEWLNSCDIRYSEGVQSLNWQKIMKTITDDPEGFFEQGGWTFLDPESGSEGENETAESEEDEAYNPTDAESDEESDEDSEYSEASEDSEESDEDLGSDEESGKDWSDLEREAAEEDRNHDYAADDKPRNGKFDSKKHGKSSKHSPSKSSKDKYNSRDKHHSSSSSGNKSSSKDKDRKRSRDDSRDNGHKSKKSRH
Regarding B2, the MAPPIT interaction score with Ssrp is 0.759 (inactive).

B3: Unr (protein)
chain: MNTQSKVYRTGEEIYDNLPCDSYFNMNAIRNLGIPTTFPTIGTFTLDSTTLGLQPQGQGPSPQQQQHQQQQQQQQQQHQQNMHHHQHQQQHMQQQQQQQQHQQQHQQQQHQQQQQHQQQQQQQQQHPTIGMFDANEVNDVIQNPPQIGVFQSNSVLTNGAGSGSSIFGSQSSNSSAAAADPSQTTRETGIIEKLLHSYGFIQCCERQARLFFHFSQFSGNIDHLKIGDPVEFEMTYDRRTGKPIASQVSKIAPEVVLSEERVTGTVTTELRTDSANNVLNSSETTGRISYENRGECFFLPYTKDDVEGNVNLRAGDKVSFQIATNQRGNLGACHIRLENPAQPVKYRGVVCSMKESFGFIERADVVKEIFFHFSEAEGNVELRPGDDVEFTIQTRSSASVPPQGREFACNITRLAPGSVIFEDVDSTVYKGQVLKSLDRNNPVRQNNDPLPGRIRYRALDYSEVEVPFGDKDQKGDFTLRHGDWVQFLLATDRRDQLQRATSIALLDETFKVSGEKREQGTIASLKEGFGFLRCVERQARLFFHFTEVLDTSREIDINDEVEFTVIQEPGLAYNNSRLQAIRIKHLPPNSVQFETLVASNIEGCVTREAPKSPIKSQDRVEGGVITYEHADVKKTIMYFLKDCEKPPRIGERVRFDIYMVKRNKECIAVNVQQVSLHQQQQQQQQQLHLNQSNAGANINQNDQLGGLSNGISSSSSNASLQNGYVMHGSPGGSTSSVGSNNPVHLDEFKMENNNHAGSDAGQVYRGFIAVMKENFGFIETLSHDEEVFFHFSNYMGNPNWLELGQEVEYTLARNGNTSVSGNCLPAENVRMLPKNSIPQPAVLETTHNGVVARPLRCINPDQQEYAGLIEILDELRTTVISQHEFGITSLVNKRDLLQKGDLVSFRIDESGRAACVNAVRQKKRATVDSIKGQFGFLNFEVEDGKKLFFHMSEVQGNTVALHPGDTVEFSVVTNQRNGKSSACNVLKINDRPDRLISRLKLNGDDTVPRLILIRAPKGPQGKGFSVLARHPRIPGNLVE
In the case of B3, the MAPPIT interaction score with Sxl was 1.51 (inactive).

B4: grass (protein)
chain: MMIASSLAVLYGIAIVSSMGVQSARADYADDCTTPDGDQGQCMPFSSCRTIEERLTEAQKAGQKVPADYASYLQKALCGEFNGVRHFCCPSANIQHNSKVMSLFKDENFDCGNFLSQRVSNGYEVKLSSRPWMALLRYQQFGESRFLCGGAMISERYILTAAHCVHGLQNDLYEIRLGEHRISTEEDCRQQGRKKKCAPPVVNVGIEKHLIHEKYDARHIMHDIALLKLNRSVPFQKHIKPICLPITDELKEKAEQISTYFVTGWGTTENGSSSDVLLQANVPLQPRSACSQAYRRAVPLSQLCVGGGDLQDSCKGDSGGPLQAPAQYLGEYAPKMVEFGIVSQGVVTCGQISLPGLYTNVGEYVQWITDTMASNGL
As for B4, the MAPPIT interaction score in the test with Syp was -0.0477 (inactive).

B5: Zpr1 (protein)
chain: MSTVSDPNSSNPPESAGNIRPEPIFREINAEQTDEIVEVESACMNCFETGVTRLLPTKIPFFREVVLMSFKCDHCGHINNEMQSASEIQKSGIRIELRVQSVADLNRRVVRSDNSSISIPEIELEIPVQSQKGEVTTVEGIIERTIAGLSQDQEKRRIDHPETAASIEKYIERLHRLKEVTTPFQVLLEDISGNSFIENPLAPAADPQLKTSYFTRSQQQNEQLGLYEQNHEEQHLLKPIAEDSWPIENLHGEVLQFPTNCPSCQAPCETNMKLTNIPHFKEVVIMATVCGACGHKTNEVKSGGGVEAQGVRFRVQIASREDLTRDVLKSETCSMSIPELDLEVGPHALCGRFTTVEGLLVAMRDQLDGTLFHDSADDATKQQMQRFLDTFEDVMNLKRVITLVLEDPAGNTYVQSLSDDDSEPDDKLTVERYDRSYEDNEDLGLNDMKTEGYEEKA
Turning to B5, the MAPPIT interaction score in the test with Swt1 was -0.39 (inactive).

B6: Drs (protein)
chain: MMQIKYLFALFAVLMLVVLGANEADADCLSGRYKGPCAVWDNETCRRVCKEEGRSSGHCSPSLKCWCEGC
B6: the MAPPIT interaction score with Sod3 (MAPPIT configuration: N-C, pair source set: screen_4) is 1.45 (inactive).

B7: Calr (protein)
chain: MMWCKTVIVLLATVGFISAEVYLKENFDNENWEDTWIYSKHPGKEFGKFVLTPGTFYNDAEADKGIQTSQDARFYAASRKFDGFSNEDKPLVVQFSVKHEQNIDCGGGYVKLFDCSLDQTDMHGESPYEIMFGPDICGPGTKKVHVIFSYKGKNHLISKDIRCKDDVYTHFYTLIVRPDNTYEVLIDNEKVESGNLEDDWDFLAPKKIKDPTATKPEDWDDRATIPDPDDKKPEDWDKPEHIPDPDATKPEDWDDEMDGEWEPPMIDNPEFKGEWQPKQLDNPNYKGAWEHPEIANPEYVPDDKLYLRKEICTLGFDLWQVKSGTIFDNVLITDDVELAAKAAAEVKNTQAGEKKMKEAQDEVQRKKDEEEAKKASDKDDEDEDDDDEEKDDESKQDKDQSEHDEL
Take B7: the MAPPIT interaction score in the test with Su(var)2-10 is 1.1 (inactive).

B8: CtsF (protein)
chain: MRLFAAATVALVLLLGQAAGEELAEERAGQAQGDAESTESSETTTDQAVSEPPITLVHVLNPGEREYLSPNLIGVQNIAMTFLPLSMNFVNIIDAFREITAGVRYEILLNALDTKAIQPAEADIVCRLVILEKPWLRTQWGDKHRELVTSNCTDPAVNSVAGDPAEKARLLNEKYVHRSRRSANDILGRHKPYDEEAAKAQLQKSLDKLTAGEGPHYKIVKVYSASRQVDSGILTRIDADLIDGSEEQHRCIVDIWTKVWVRKDEHEITFKCRNQPVVQARHTRSVEWAEKKTHKKHSHRFDKVDHLFYKFQVRFGRRYVSTAERQMRLRIFRQNLKTIEELNANEMGSAKYGITEFADMTSSEYKERTGLWQRDEAKATGGSAAVVPAYHGELPKEFDWRQKDAVTQVKNQGSCGSCWAFSVTGNIEGLYAVKTGELKEFSEQELLDCDTTDSACNGGLMDNAYKAIKDIGGLEYEAEYPYKAKKNQCHFNRTLSHVQVAGFVDLPKGNETAMQEWLLANGPISIGINANAMQFYRGGVSHPWKALCSKKNLDHGVLVVGYGVSDYPNFHKTLPYWIVKNSWGPRWGEQGYYRVYRGDNTCGVSEMATSAVLA
For B8, in the test with Taf12, the MAPPIT interaction score was 0.31 (inactive).

B9: shv (protein)
chain: MQLIKCLVIIQLSLLLVEESFAGRDFYKILNVKKNANTNEVKKAYRRLAKELHPDKNKDDPDASTKFQDLGAAYEVLSNPDKRKTYDRCGEECLKKEGMMDHGGDPFSSFFGDFGFHFGGDGQQQDAPRGADIVMDLYVSLEELYSGNFVEIVRNKPVTKPASGTRKCNCRQEMVTRNLGPGRFQMIQQTVCDECPNVKLVNEERTLEIEVEQGMVDGQETRFVAEGEPHIDGEPGDLIVRVQQMPHPRFLRKNDDLYTNVTISLQDALVGFSMEIKHLDGHLVPVTREKVTWPGARIRKKGEGMPNFENNNLTGNLYITFDVEFPKKDLTEEDKEALKKILDQSSINRIYNGL
For the molecule B9, in the test with Sod3 (MAPPIT configuration: N-N, pair source set: Curagen_high_conf), the MAPPIT interaction score was 0.367 (inactive).

B10: snf (protein)
chain: MEMLPNQTIYINNLNEKIKKEELKKSLYAIFSQFGQILDIVALKTLKMRGQAFVIFKEIGSASNALRTMQGFPFYDKPMQIAYSKSDSDIVAKIKGTFKERPKKVKPPKPAPGTDEKKDKKKKPSSAENSNPNAQTEQPPNQILFLTNLPEETNEMMLSMLFNQFPGFKEVRLVPNRHDIAFVEFTTELQSNAAKEALQGFKITPTHAMKITFAKK
Turning to B10, the MAPPIT interaction score with THG was 0.333 (inactive).

B11: Dysb (protein)
chain: MFGNLKKKLSSAIQEGLVISENLQQQYRQRVSSGNSGSSQASGITTPISPLGLNESLSSSRSSSLSLSAPFQLTDGVPSHLNVAAGCSLLAKYEDDWQQIHGANEKNAEKAAQIANQISGIQDQASHQHRIMSELNSSLAGIPTLIAQLQNSSQVLNSLEEMGKQLEIELEKLEDLREECELQEFILEQQFQLSRHKQKKLNELEQYRQQIAQKHQSKIKDQEQTLLKLQRERQAVFDDAFREDMEEYKQRGQLTKIQTTSNKLALEEVVLEANEVETKDALEQFLNG
B11: the MAPPIT interaction score with Snapin is 3.8 (active).
